The target in assay [1] is Paired box protein Pax-6 (Homo sapiens) (UniProt P26367). Description: ATG_Pax6_CIS: Attagene CIS-FACTORIAL HepG2 Assay for human Paired Box 6 (PAX6) (AID 2282956). The conditions noted are these: HepG2 CIS-FACTORIAL PAX6 reporter transcription, RNA readout; actives raise or lower the signal. In short, it runs like this: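 Multiplexed cis-reporter HepG2 system; 24 h treatment; reporter mRNA read by RT-PCR/CE fluorescence; bidirectional fit vs DMSO.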

Assay [2] is described as follows: ATG_PXRE_CIS: Attagene CIS-FACTORIAL HepG2 Assay for human Pregnane X Receptor Element (PXRE) (AID 2282957). The conditions noted are these: HepG2 Attagene CIS-FACTORIAL PXRE reporter, mRNA; actives raise or lower the signal. In short, it runs like this: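 HepG2 cells transiently transfected with cis-regulated multiple reporter transcription units; endogenous factor activity measured as reporter mRNA 24 h after dosing. RT-PCR, fluorescent primer extension, HpaI digestion, capillary electrophoresis; bidirectional fit versus DMSO baseline.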

A short description of assay [3]: ATG_PPRE_CIS: Attagene CIS-FACTORIAL HepG2 Assay for human Peroxisome Proliferator-activated Response Element (PPRE) (AID 2282958). The conditions noted are these: HepG2 PPRE cis-element reporter, Attagene transcription factor profiling; actives raise or lower the signal. In short, it runs like this: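 In this cell-based multiplex, a PPRE cis element drives a reporter sequence in transiently transfected HepG2 cells. Following 24 h treatment, labeled cDNA amplicons are sized and quantified by capillary electrophoresis, with DMSO defining baseline.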

Assay [4] is described as follows: ATG_RORE_CIS: Attagene CIS-FACTORIAL HepG2 Assay for human RAR-related Orphan Receptor Element (RORE) (AID 2282959). Particulars: HepG2 Attagene cis-factorial RORE reporter, mRNA; actives raise or lower the signal. In a few lines: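 Endogenous factor activity at a cis response element is read as reporter transcript levels in HepG2 cells, 24 h post-dose. Transcripts are quantified by RT-PCR with capillary electrophoresis, and data fitted in both directions against DMSO.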

Assay [5] can be described thus: ATG_Sox_CIS: Attagene CIS-FACTORIAL HepG2 Assay for human SRY-box transcription factor (SOX) (AID 2282960). The conditions noted are these: HepG2 Attagene cis-factorial SOX reporter, mRNA; actives raise or lower the signal. In short, it runs like this:
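Measures mRNA induction of a SOX1-associated reporter in HepG2 after 24 h dosing. Fluorescently labelled RT-PCR fragments are separated by capillary electrophoresis, and gain or loss relative to DMSO control is fitted.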

Assay [6] concerns the target Transcription factor Sp1 (Homo sapiens) (UniProt P08047). Description: ATG_Sp1_CIS: Attagene CIS-FACTORIAL HepG2 Assay for human Specificity Protein 1 (Sp1) (AID 2282961). The conditions noted are these: HepG2 Sp1 cis-reporter transcription, actives raise or lower the signal. In a few lines: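 Cells: HepG2, transiently transfected with cis-regulated multiplexed reporters. Exposure: 24 h. Detection: reporter transcripts amplified, fluorescently labeled, restriction-digested and sized by capillary electrophoresis. Analysis: bidirectional fit relative to DMSO.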

The nature of assay [7]: ATG_SREBP_CIS: Attagene CIS-FACTORIAL HepG2 Assay for human Sterol Regulatory Element Binding (SREBP) (AID 2282962). Particulars: HepG2 Attagene cis-factorial SREBP reporter, mRNA; actives raise or lower the signal. In short, it runs like this:
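mRNA induction of transfected cis-promoter reporters in HepG2 cells, 24 h post-dose. Detection: RT-PCR with 6-FAM-labelled products, HpaI digest, capillary electrophoresis. DMSO served as negative control and baseline.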

Assay [8] has as its target Signal transducer and activator of transcription 3 (Homo sapiens) (UniProt P40763). Description: ATG_STAT3_CIS: Attagene CIS-FACTORIAL HepG2 Assay for human Signal Transducer and Activator of Transcription 3 (STAT3) (AID 2282963). The conditions noted are these: HepG2, Attagene cis-factorial STAT3 reporter transcription; actives raise or lower the signal. In short, it runs like this: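 Endogenous STAT3-responsive cis-element activity was read in transiently transfected HepG2 cells after 24 h treatment. Reporter transcripts were quantified via RT-PCR and capillary electrophoresis, with DMSO as negative control and bidirectional curve fitting.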

Assay [9] can be described thus: ATG_TA_CIS: Attagene CIS-FACTORIAL HepG2 Assay for human TA Basal Promoter (AID 2282964). The conditions noted are these: HepG2 Attagene CIS-factorial TA basal promoter reporter; actives raise or lower the signal. In a few lines: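 Steps: transfect HepG2 with MRTUs; dose 24 h; isolate RNA, DNase-treat, reverse-transcribe; PCR and FAM-label reporter cDNA; digest with HpaI 2h at 37 C; run capillary electrophoresis. Activity fitted both directions against DMSO.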

Assay [10] can be described thus: ATG_TCF_b_cat_CIS: Attagene CIS-FACTORIAL HepG2 Assay for human T-Cell-Factor with beta-catenin (TCF/b-cat) (AID 2282965). Particulars: HepG2 TCF/beta-catenin cis-reporter transcription, actives raise or lower the signal. In a few lines:
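Endogenous TCF/LEF activity read as reporter transcript level via RT-PCR and capillary electrophoresis fluorescence in transfected HepG2, 24 h exposure; gain or loss of signal fitted against DMSO controls.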

Assay [11] in a line: ATG_TAL_CIS: Attagene CIS-FACTORIAL HepG2 Assay for human TAL Basal Promoter (AID 2282966).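 Note: background control endpoint measuring basal TAL promoter reporter mRNA not a specific factor.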 The conditions noted are these: HepG2 Attagene cis-factorial TAL promoter reporter; actives raise or lower the signal. In short, it runs like this:
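HepG2 cells were transiently transfected with promoter-driven multiplexed reporter units and dosed for 24 h. Reporter mRNA was measured by RT-PCR with capillary electrophoresis fluorescence; bidirectional fits used DMSO as baseline, serving as a background control.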

Assay [12] in a line: ATG_TGFb_CIS: Attagene CIS-FACTORIAL HepG2 Assay for human Transforming Growth Factor (TGF) (AID 2282967). The conditions noted are these: HepG2 Attagene CIS TGFb reporter, mRNA transcription; actives raise or lower the signal. In a few lines:
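Cells were dosed for 24 hours, after which total RNA was reverse-transcribed and reporter sequences amplified, labeled and sized by capillary electrophoresis. Activity was fitted in both directions against DMSO.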

Assay [13] is described as follows: ATG_VDRE_CIS: Attagene CIS-FACTORIAL HepG2 Assay for human Vitamin D Receptor Element (VDRE) (AID 2282968). Particulars: HepG2 VDRE cis-reporter transcription, actives raise or lower the signal. In a few lines:
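Reporter mRNA induction, quantified by capillary electrophoresis of fluorescently labelled RT-PCR products, was read 24 h after dosing HepG2 cells carrying transiently transfected cis-regulated reporter units; gain or loss relative to DMSO.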

A short description of assay [14]: ATG_M_19_TRANS: Attagene TRANS-FACTORIAL HepG2 Assay for M19 Transcription Factor (Internal Marker) (AID 2282974; active = hit-call score of the fitted dose curve at least 0.9, where 1 is the maximum). Particulars: HepG2 Attagene TRANS-FACTORIAL M19 internal marker reporter. In short, it runs like this: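 Reporter mRNA induction was measured in transfected HepG2 cells 24 h after dosing. Endpoint fitted upward relative to DMSO and serves as a background control within the multiplexed TRANS panel.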

Assay [15] has as its target Nuclear receptor subfamily 1 group I member 3 (Homo sapiens) (UniProt Q14994). Description: ATG_CAR_TRANS: Attagene TRANS-FACTORIAL HepG2 Assay for human Constitutive Androstane Receptor (CAR) (AID 2282969; active = hit-call score of the fitted dose curve at least 0.9, where 1 is the maximum;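 note: activators raise reporter mRNA above DMSO so AC50 marks induction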). The conditions noted are these: HepG2 Attagene TRANS-FACTORIAL CAR reporter. In a few lines:
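Readout is reporter mRNA induction, quantified by fluorescent primer extension and capillary electrophoresis after RT-PCR. Cells were HepG2 transiently carrying chimeric NR-Gal4 constructs with GAL4-UAS reporters, treated for 24 h; activity scored upward from DMSO.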

For assay [16], the target named is Estrogen receptor (Homo sapiens) (UniProt P03372). Description: ATG_ERa_TRANS: Attagene TRANS-FACTORIAL HepG2 Assay for human Estrogen Receptor alpha (ERa) (AID 2282970; active = hit-call score of the fitted dose curve at least 0.9, where 1 is the maximum). Particulars: HepG2 Attagene TRANS ERa GAL4 reporter, mRNA. In short, it runs like this:
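HepG2 cells transiently transfected with multiplexed GAL4-UAS reporter units; ERa activity read via exogenous chimeric NR-Gal4 protein. After 24 hour compound exposure, reporter mRNA measured by RT-PCR with 6-FAM labelling and capillary electrophoresis; gain-of-signal fitted relative to DMSO.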

The target of assay [17] is X-box-binding protein 1 (Homo sapiens) (UniProt P17861). Description: ATG_Xbp1_CIS: Attagene CIS-FACTORIAL HepG2 Assay for human X-box Binding Protein 1 (XBP1) (AID 2282972). The conditions noted are these: HepG2 XBP1 cis-element reporter, Attagene multiplex; actives raise or lower the signal. In a few lines: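 Fluorescence-labelled cDNA fragments from reporter transcripts, separated by capillary electrophoresis, give the signal. Source: HepG2 cells transfected with promoter-driven reporter units, harvested 24 h post-dose. DMSO served as reference for bidirectional curve fitting.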

Assay [18] in a line: ATG_GAL4_TRANS: Attagene TRANS-FACTORIAL HepG2 Assay for GAL4 (Internal Marker) (AID 2282976; active = hit-call score of the fitted dose curve at least 0.9, where 1 is the maximum). Particulars: HepG2 Attagene TRANS GAL4 internal marker reporter. In a few lines:
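HepG2 cells transiently transfected with multiplexed GAL4-UAS reporter constructs were dosed for 24 h. Reporter mRNA was measured by RT-PCR, 6-FAM primer extension, HpaI digestion and capillary electrophoresis, and gain of signal was fitted relative to DMSO.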

Records with an inconclusive call do not appear. The source made the active and inactive calls. Rule for the calls, unless noted: active = hit-call score of the fitted dose curve at least 0.9, where 1 is the maximum; inactive = score below 0.9.

Chain of Signal transducer and activator of transcription 3 (Homo sapiens) (P40763 whole entry, looked up): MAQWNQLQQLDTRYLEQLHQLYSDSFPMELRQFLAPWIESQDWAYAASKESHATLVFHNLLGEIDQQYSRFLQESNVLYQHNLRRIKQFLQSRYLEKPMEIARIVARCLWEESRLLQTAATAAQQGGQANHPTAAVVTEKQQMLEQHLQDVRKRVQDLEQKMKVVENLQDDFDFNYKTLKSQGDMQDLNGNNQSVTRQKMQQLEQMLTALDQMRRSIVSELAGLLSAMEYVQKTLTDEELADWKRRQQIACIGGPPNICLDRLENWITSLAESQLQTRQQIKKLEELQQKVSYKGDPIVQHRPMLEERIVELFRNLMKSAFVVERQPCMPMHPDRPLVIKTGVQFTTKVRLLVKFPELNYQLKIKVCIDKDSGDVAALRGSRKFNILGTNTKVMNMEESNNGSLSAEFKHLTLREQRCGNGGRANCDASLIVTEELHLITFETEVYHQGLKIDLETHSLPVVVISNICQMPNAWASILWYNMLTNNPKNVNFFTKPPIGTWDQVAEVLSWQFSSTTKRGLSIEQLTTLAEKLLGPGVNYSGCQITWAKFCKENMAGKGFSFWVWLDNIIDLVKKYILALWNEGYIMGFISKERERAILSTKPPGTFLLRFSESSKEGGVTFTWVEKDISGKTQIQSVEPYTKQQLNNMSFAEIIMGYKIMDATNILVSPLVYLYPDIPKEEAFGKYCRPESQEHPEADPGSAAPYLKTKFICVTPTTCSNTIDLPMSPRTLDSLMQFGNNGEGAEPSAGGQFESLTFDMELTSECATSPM
Chain of Estrogen receptor (Homo sapiens) (P03372 whole entry, looked up, the tested form may be a part): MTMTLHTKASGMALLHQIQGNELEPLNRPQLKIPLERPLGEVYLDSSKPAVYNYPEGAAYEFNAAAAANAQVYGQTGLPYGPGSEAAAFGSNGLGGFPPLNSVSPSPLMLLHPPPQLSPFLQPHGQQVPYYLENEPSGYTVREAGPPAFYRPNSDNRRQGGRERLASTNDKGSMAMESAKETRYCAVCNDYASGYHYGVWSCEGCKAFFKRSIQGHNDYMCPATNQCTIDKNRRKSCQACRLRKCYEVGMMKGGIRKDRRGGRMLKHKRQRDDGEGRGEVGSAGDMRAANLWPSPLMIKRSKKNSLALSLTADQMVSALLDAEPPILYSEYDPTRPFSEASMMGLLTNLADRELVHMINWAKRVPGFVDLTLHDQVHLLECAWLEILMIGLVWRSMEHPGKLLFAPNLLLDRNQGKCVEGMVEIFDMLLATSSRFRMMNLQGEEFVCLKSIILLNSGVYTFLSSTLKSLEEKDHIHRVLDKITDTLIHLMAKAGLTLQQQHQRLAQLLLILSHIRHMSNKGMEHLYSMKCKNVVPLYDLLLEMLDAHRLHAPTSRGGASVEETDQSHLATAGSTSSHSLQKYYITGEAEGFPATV
Chain of Transcription factor Sp1 (Homo sapiens) (P08047 whole entry, looked up): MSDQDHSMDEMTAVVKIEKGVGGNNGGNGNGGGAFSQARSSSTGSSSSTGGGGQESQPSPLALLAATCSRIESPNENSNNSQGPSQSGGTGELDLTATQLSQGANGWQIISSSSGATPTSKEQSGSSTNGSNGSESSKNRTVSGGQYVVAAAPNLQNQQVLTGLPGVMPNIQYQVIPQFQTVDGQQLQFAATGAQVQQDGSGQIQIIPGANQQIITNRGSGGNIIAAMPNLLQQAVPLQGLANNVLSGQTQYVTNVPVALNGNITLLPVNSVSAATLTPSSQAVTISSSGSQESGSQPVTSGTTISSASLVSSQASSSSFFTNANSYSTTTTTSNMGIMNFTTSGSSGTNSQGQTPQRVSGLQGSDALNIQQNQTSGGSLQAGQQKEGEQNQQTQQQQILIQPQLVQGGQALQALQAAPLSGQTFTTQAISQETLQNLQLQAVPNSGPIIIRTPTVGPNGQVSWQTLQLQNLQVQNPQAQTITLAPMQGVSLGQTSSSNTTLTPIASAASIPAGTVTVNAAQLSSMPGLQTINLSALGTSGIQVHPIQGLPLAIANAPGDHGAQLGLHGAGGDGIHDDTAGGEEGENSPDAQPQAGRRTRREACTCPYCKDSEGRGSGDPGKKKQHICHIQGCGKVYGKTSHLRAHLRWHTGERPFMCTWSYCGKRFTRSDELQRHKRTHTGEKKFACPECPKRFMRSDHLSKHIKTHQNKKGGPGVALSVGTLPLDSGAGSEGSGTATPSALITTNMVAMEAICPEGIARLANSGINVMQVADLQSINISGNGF
Chain of Paired box protein Pax-6 (Homo sapiens) (P26367 whole entry, looked up): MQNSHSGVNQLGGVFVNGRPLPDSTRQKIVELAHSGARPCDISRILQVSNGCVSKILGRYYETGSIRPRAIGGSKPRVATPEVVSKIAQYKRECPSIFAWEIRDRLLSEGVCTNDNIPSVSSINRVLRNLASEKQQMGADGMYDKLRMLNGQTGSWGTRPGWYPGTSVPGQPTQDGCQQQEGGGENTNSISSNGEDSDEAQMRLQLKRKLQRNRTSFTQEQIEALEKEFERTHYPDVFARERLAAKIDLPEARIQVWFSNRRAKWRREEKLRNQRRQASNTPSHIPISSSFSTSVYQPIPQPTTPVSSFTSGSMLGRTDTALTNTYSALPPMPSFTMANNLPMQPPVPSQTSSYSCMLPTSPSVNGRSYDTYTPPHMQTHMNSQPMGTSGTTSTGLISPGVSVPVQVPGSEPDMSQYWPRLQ
Chain of X-box-binding protein 1 (Homo sapiens) (P17861 whole entry, looked up, the tested form may be a part): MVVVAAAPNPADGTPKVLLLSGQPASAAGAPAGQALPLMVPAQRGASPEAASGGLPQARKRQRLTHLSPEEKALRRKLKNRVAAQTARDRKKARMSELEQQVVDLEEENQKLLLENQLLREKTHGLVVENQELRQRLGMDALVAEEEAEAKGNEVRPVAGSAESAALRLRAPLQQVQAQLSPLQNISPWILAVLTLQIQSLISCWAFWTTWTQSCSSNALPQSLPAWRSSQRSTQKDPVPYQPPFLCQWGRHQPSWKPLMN
Chain of Nuclear receptor subfamily 1 group I member 3 (Homo sapiens) (Q14994 whole entry, looked up, the tested form may be a part): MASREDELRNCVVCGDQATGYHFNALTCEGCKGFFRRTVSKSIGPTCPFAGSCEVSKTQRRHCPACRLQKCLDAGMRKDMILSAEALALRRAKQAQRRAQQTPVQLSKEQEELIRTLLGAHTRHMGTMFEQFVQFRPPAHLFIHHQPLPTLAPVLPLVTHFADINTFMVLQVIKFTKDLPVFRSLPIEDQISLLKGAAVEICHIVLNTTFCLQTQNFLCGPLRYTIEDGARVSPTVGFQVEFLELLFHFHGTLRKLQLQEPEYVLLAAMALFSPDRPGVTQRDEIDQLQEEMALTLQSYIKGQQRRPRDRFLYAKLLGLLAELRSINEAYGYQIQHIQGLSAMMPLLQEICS

Consider `Cc1oc2c(NC(=O)c3c(Cl)cccc3Cl)cccc2c1C(C)(C)O`, for which the half-maximal activity concentration (AC50) – broadly, the midpoint of the concentration-response curve, whichever way the signal moves – in assay [1] was 85.7 µM (active); in [2], 0.116 µM (active); in assay [3], 71.8 µM (active); in assay [4] it was 31.6 µM (active); in assay [7], 6.28 µM (active); in [9] it was 41.5 µM (active). Also, the AC50 in assay [10] was 25.4 µM (active); in assay [11] it was 33.1 µM (active); in assay [13], 4.01 µM (active). Also, the call in [5], in assay [6], in assay [8], in assay [12] and in assay [14] was inactive.

On to `CC[C@@H]1C[C@H](N(Cc2cc(C(F)(F)F)cc(C(F)(F)F)c2)C(C)=O)c2cc(C(F)(F)F)ccc2N1C(=O)OC(C)C`, for which the outcome in assay [1], in assay [3], in assay [4], in assay [5], in [6] and in assay [7] was inactive. Further, the call in assay [8], in assay [9], in [10], in assay [11], in assay [12] and in assay [15] was inactive. Further, the call in [17] and in assay [18] was inactive. The results for the AC50 in assay [2], in [13] and in assay [16] were 0.0676 µM (active), 0.119 µM (active) and 100 µM (active), respectively.

As for `COc1ccc2cc(S(=O)(=O)N[C@H](CC(=O)N[C@H](Cc3ccc(CN4[C@H](C)CCC[C@@H]4C)cc3)C(=O)N(C)C(C)C)c3ccc4c(c3)OCO4)ccc2c1`, the result in assay [1], in assay [2], in assay [3], in assay [4], in assay [5] and in assay [6] was inactive. For the same compound, the result in assay [8], in assay [11], in assay [12], in assay [13], in assay [14] and in [18] was inactive. Besides, the AC50 in assay [7] was 0.564 µM (active); in assay [9], 11 µM (active); in assay [10], 11.2 µM (active); in assay [16], 11 µM (active); in assay [17] it was 11 µM (active).

For `OCCO`, the compound was called inactive in assay [1], in assay [2], in [3], in assay [5], in assay [6] and in assay [7]. Besides, the outcome in assay [8], in assay [9], in assay [11], in [12], in assay [13] and in [16] was inactive. Further, the outcome in assay [14] and in [18] was inactive.

(Values after PubChem BioAssay (EPA / NIEHS).)
